Drawing on PubChem BioAssay (NCATS), this text covers outcome and Potency for ten compounds.

Each structure is given as a SMILES string. Values joined by “and” are separate entries in the source; they are usually repeats but may differ in a detail not shown here. Equal entries are not always repeated. Values without a mark were called inactive. Results filed as inconclusive are left out. Active and inactive are the calls of the source. Unless noted, calls follow the shape of the dose curve; as a rule, active = well fitted curve in the direction sought with a large enough effect; inconclusive = small, poorly fitted or top-dose-only effect, or another doubt; inactive = no such curve, though single readings can be large; an effect the other way counts as inactive or inconclusive. A value given as a limit tells only on which side of the number the result lay.

Assay [1] in a line: AP1 Signaling Pathway (AID 357; active = well fitted curve in either direction with a large enough effect, not every such curve was filed as active;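 also: ME-180 reporter cells stimulated with EGF at its EC50 level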). The procedure, abridged:
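Cells are seeded overnight, exposed to compound titrations and an EC50 level of EGF for 5 hours at 37 °C, then loaded with CCF4 dye for 2.5 hours. Beta-lactamase activity under the AP-1 element is read as a blue/green ratio.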

Assay [2] deals with Cytochrome P450 1A2 (Homo sapiens) (UniProt P05177). In words: p450-cyp1a2 (AID 410; calls by dose curve; also: potency is read from the fitted curve at half-maximal effect). The procedure, abridged: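 Luminescent readout of luciferin formed from Luciferin-ME by human CYP1A2; data normalized against complete inhibition by 57 uM furafylline. Enzyme 20nM, substrate 100uM at Km, 100mM KPO4 buffer, 60 min reaction at room temperature.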
Chain of Cytochrome P450 1A2 (Homo sapiens) (P05177 whole entry, looked up): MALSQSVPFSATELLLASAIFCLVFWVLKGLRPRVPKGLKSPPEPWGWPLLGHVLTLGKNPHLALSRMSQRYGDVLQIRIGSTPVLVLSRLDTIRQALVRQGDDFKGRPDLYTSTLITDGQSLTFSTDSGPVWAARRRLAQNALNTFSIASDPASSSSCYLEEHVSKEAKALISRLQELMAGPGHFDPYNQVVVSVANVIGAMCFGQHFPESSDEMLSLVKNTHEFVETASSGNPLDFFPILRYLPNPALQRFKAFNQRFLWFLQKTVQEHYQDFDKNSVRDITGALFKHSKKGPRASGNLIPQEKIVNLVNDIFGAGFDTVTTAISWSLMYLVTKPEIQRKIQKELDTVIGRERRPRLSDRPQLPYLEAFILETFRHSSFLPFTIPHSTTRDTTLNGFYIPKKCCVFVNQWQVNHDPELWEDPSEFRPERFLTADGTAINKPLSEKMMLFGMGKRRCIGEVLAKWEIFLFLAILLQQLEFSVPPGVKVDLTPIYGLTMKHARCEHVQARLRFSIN
Assay [3] can be described thus: Stat Signaling Pathway (AID 446; active = well fitted curve in either direction with a large enough effect, not every such curve was filed as active;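 also: ME-180 cervical cancer cells given 40 pM IL-6 alongside compound; SIE-controlled beta-lactamase reporter measured as 460/530 nm FRET emission ratio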). The procedure, abridged:
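Screening format detects activators and inhibitors alike: ME-180 SIE-bla cells stimulated at 40 pM IL-6 for 5 hrs with compound, then dual-emission beta-lactamase read at 405 nm excitation.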

The target of assay [4] is Glucocorticoid receptor (Homo sapiens) (UniProt P04150). In words: GR-GFP Redistribution (AID 450;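 active = compounds whose dose series gives a full or clear partial fitted curve of increased nuclear translocation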; also: potency is read from the fitted curve at half-maximal effect). To be noted: U2OS GR-GFP nuclear translocation, laser cytometry, 2 h.
Chain of Glucocorticoid receptor (Homo sapiens) (P04150 whole entry, looked up, the tested form may be a part): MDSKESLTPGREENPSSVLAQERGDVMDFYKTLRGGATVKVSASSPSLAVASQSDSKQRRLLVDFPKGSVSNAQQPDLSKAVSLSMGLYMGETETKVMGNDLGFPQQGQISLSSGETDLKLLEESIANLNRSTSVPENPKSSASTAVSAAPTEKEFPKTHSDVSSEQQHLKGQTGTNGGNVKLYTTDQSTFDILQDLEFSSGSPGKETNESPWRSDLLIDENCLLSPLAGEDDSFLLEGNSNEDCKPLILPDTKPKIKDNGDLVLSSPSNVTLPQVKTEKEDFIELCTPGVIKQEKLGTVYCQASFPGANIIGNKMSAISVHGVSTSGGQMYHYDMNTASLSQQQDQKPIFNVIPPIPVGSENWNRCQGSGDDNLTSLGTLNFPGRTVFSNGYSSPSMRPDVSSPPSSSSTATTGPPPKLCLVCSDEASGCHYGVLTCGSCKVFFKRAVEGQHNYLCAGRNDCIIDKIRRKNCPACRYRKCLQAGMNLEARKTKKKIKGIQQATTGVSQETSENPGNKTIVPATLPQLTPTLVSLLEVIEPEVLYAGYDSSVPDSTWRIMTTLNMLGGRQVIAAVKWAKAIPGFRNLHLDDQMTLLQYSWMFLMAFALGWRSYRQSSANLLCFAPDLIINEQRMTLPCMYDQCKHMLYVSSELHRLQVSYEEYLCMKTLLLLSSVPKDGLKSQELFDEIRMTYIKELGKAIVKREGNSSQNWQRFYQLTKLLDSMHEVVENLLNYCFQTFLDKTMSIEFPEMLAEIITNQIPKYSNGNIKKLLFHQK
For assay [5] the target is unchanged. The assay is described as follows: GR-EFC Redistribution (AID 451; calls by dose curve; also: potency is read from the fitted curve at half-maximal effect). As to conditions: CHO-K1 GR-EFC translocation, beta-gal luminescence, 2 h. The procedure, abridged: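 Translocation of GR-ED fusion to nuclear EA restores b-gal, read by luminescence after 1 h room-temperature detection. Engineered CHO-K1 biosensor cells, 1,000/well, exposed 2 h at 37 C to titrations up to 46 uM final.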

For assay [6], the target named is Guanine nucleotide-binding protein G(i) subunit alpha-1 (Homo sapiens) (UniProt P63096). In words: qHTS Assay for Inhibitors of RGS12 GoLoco Motif Activity (Green Fluorophore) (AID 879).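 Also: negative values mean loss of peptide binding seen as reduced polarization.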 The procedure, abridged:
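Fluorescence polarization assay: 50 nM Gαi1 with 10 nM FITC-labeled RGS12 GoLoco peptide in 10 mM Tris pH 7.5, 150 mM NaCl, 0.1 mM GDP, 0.05% NP40, 10 min at room temperature with compound.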
Background: Quantitative high-throughput screening tests each substance at several concentrations.

Assay [7] has as its target Cytochrome P450 3A4 (Homo sapiens) (UniProt P08684). The assay is described as follows: qHTS Assay for Activators of Cytochrome P450 3A4 (AID 885). Also: nearly all actives have a fitted effect of over 65% in size. Also: potency is read from the fitted curve at half-maximal effect. In a few lines:
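Steps: enzyme/substrate mix dispensed; compound added, 10 min RT; NADPH regeneration solution added, 60 min RT; luciferin detection buffer stops reaction; 20 min later luminescence measured.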

The target of assay [8] is Cytochrome P450 2D6 (Homo sapiens) (UniProt P10635). The assay is described as follows: qHTS Assay for Inhibitors and Substrates of Cytochrome P450 2D6 (AID 891). Also: nearly all actives have a fitted effect of over 60% in size. Also: potency is read from the fitted curve at half-maximal effect. In a few lines: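 Human CYP2D6 (5 nM) with 30 uM Luciferin-ME EGE (at Km) in 100 mM KPO4, compound preincubated 10 min, then NADPH regeneration system for 60 min at room temperature. Luciferin read by luminescence; normalized to 1.43 uM quinidine.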
Chain of Cytochrome P450 2D6 (Homo sapiens) (P10635 whole entry, looked up): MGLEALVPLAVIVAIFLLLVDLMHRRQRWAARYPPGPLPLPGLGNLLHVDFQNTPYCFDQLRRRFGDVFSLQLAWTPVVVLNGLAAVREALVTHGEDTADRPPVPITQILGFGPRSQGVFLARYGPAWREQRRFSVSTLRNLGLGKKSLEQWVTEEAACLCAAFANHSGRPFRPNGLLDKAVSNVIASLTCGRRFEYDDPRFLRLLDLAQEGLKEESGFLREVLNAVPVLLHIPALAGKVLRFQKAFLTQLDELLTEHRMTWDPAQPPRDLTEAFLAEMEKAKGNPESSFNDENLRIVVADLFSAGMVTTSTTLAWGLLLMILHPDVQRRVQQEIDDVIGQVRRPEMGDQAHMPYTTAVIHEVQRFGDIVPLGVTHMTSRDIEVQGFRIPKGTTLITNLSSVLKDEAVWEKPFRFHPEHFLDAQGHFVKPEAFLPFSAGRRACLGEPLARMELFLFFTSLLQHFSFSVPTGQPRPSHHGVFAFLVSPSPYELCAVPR

The target of assay [9] is Pyruvate kinase (Leishmania mexicana) (UniProt Q27686). In words: qHTS Validation Assay for Inhibitors of Leishmania Mexicana Pyruvate Kinase (AID 945). In a few lines: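 LmPYK E451W 0.2 nM; 0.5 mM PEP, 0.1 mM ADP, 7 mM MgCl2, 50 mM KCl, imidazole pH 7.2, 0.01% Tween 20, 0.05% BSA; 1 h RT; PKLight luminescence; DMSO-normalized.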
For assay [10], the target named is Pyruvate kinase PKM (Homo sapiens) (UniProt P14618). In words: qHTS Assay for Activators of Human Muscle Pyruvate Kinase (AID 954; active = well fitted curve in the direction sought with a large enough effect, not every such curve was filed as active). The procedure, abridged:
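Reaction: 0.1 nM purified PKM2 with 0.5 mM phosphoenolpyruvate and 0.1 mM ADP, room temperature, 1 h. Readout: luciferase-based ATP luminescence after stop reagent. Activators judged against a 0.3 nM enzyme column.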

In assay [11] the target is Alpha-galactosidase A (Homo sapiens) (UniProt P06280). The assay is described as follows: Counterscreen for Glucocerebrosidase Inhibitors: qHTS Assay for Human alpha-Galactosidase at pH 4.5 (AID 992). In a few lines: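 Concentration-response curves (0.7 nM to 77 uM final) were modeled with the Hill equation to give AC50. Reactions: 2 nM enzyme, 80 uM fluorogenic alpha-galactoside, pH 4.5 citric acid buffer, 20 min, room temperature.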
On the technique in general: The purpose of a counterscreen is to sort out artefacts and off-target activity.

Assay [12] concerns the target alpha-glucosidase (Oryza sativa, rice) (UniProt Q653V4). In words: Counterscreen for Glucocerebrosidase Inhibitors: qHTS Assay for Rice alpha-Glucosidase at pH 5.0 (AID 997). The procedure, abridged: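 Rice alpha-glucosidase (4 nM final) with 400 uM 4-methylumbelliferyl-alpha-D-glucopyranoside in citrate buffer pH 5.0, 20 min at room temperature, stopped at pH 10; fluorescence 365/440 nm, compounds 0.7 nM–77 uM, AC50 from Hill fits.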

Assay [13] has as its target Alpha-galactosidase (Coffea arabica) (UniProt Q42656). In words: Counterscreen for Glucocerebrosidase Inhibitors: qHTS Assay for Coffee Bean alpha-Galactosidase at pH 5.9 (AID 998). In a few lines:
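Compounds were titrated from 0.7 nM to 77 uM against green coffee bean alpha-galactosidase (2 nM) using 80 uM fluorogenic 4-methylumbelliferyl substrate. After 20 min at room temperature, reactions were stopped at pH 10 and read by fluorescence.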

Assay [14] concerns Zika virus NS2B-NS3 protease. In words: Primary screen GU AMC qHTS for Zika virus inhibitors (AID 1347154). Also: nearly all actives have a fitted effect of over 70% in size. In a few lines: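 Fluorogenic AMC-substrate cleavage by noncovalent NS2B-NS3 protease complex (25 nM, pH 8.0 Tris buffer with Tween 20) followed for 15 minutes at room temperature (~20% conversion). Percent inhibition from ex340/em450 signal change, fitted by 4-parameter Hill equation.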

The nature of assay [15]: Primary qHTS for small molecule stabilizers of the endoplasmic reticulum resident proteome: Secreted ER Calcium Modulated Protein (SERCaMP) assay (AID 1508630). The procedure, abridged:
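GLuc-SERCaMP-expressing SH-SY5Y cells, pretreated 16 h with compound, are challenged with thapsigargin to empty ER calcium stores; after 4 h, coelenterazine is added directly to the medium and luminescence is imaged.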

Assay [16] concerns the target Mitogen-activated protein kinase 10 (Mus musculus) (UniProt Q61831). The assay is described as follows: JNK3 AlphaScreen Assay (AID 530; active = well fitted curve in either direction with a large enough effect, not every such curve was filed as active;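 also: kinase came from lysate of stimulated human HepG2 cells; signal reports phosphorylation of biotinylated GST-cJun 1-79 at Ser73 with 10 µM ATP; series mostly up to about 57 µM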). The procedure, abridged:
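Compound titrations were preincubated 15 minutes at room temperature with substrate, antibody and pre-activated JNK3-containing HepG2 lysate. Reactions were started with 10 uM ATP and stopped with EDTA-containing bead buffer for AlphaScreen detection.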
Background: Alpha assays give light when donor and acceptor beads are brought close together.

In assay [17] the target is 3',5'-cyclic-AMP phosphodiesterase 4B (Homo sapiens) (UniProt Q07343). In words: qHTS Assay for Inhibitors of PDE-IV (AID 607; active = well fitted activation curve with a large enough effect in the main read-out, with a control signal flat, not every such curve was filed as active). In a few lines: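 The readout is membrane depolarisation from a cAMP-sensing CNG channel, detected with a potential dye at ex 535/em 590. Cells were HEK293-derived (endogenous PDE-IV) at 1000 cells/well, titrated up to 22.9 uM final.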
Chain of 3',5'-cyclic-AMP phosphodiesterase 4B (Homo sapiens) (Q07343 whole entry, looked up): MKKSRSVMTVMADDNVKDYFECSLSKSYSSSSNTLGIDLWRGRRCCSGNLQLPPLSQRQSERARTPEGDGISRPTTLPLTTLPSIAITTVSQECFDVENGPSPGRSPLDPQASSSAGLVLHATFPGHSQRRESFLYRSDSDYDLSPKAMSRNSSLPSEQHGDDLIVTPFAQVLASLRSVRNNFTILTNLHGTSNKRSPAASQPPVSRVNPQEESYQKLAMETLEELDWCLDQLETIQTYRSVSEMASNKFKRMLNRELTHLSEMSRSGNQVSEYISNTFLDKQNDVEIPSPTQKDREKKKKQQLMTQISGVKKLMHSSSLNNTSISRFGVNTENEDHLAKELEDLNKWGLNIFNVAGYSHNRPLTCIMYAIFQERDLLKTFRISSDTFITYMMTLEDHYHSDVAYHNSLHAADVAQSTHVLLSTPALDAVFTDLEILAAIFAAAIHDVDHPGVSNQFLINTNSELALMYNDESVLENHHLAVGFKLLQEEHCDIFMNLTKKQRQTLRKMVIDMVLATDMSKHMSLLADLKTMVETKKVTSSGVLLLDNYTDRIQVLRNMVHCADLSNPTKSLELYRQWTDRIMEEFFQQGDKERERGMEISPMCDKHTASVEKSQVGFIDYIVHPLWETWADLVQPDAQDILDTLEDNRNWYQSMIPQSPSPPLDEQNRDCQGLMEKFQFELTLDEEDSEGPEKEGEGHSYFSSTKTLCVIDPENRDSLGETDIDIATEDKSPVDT
In assay [18] the target is Ubiquitin carboxyl-terminal hydrolase 1 (Homo sapiens) (UniProt O94782). In words: Inhibitors of USP1/UAF1: Pilot qHTS (AID 504865).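 Also: rhodamine fluorescence freed from ubiquitin-rhodamine substrate followed over time; top concentration of the series differs between compounds; nearly all actives have a fitted effect of over 35% in size.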 In a few lines:
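In 50mM HEPES pH 7.8 containing 0.5mM EDTA, 1mM TCEP, 0.1 mg/ml BSA and 0.01% Tween-20, 1nM USP1/UAF1 is exposed to compound for 15 min, then Ub-Rho (150nM final) is added and fluorescence is read over time.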

Assay [19] addresses DNA dC->dU-editing enzyme APOBEC-3G (Homo sapiens) (UniProt Q9HC16). The assay is described as follows: qHTS for inhibitors of Vif-A3G interactions: Validation (AID 588379). In a few lines:
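HeLa cells stably expressing Vif and A3G-eYFP, 700 cells/well, incubated overnight at 37 deg C, then exposed to compound overnight at 37 deg C. Inhibition of Vif-mediated degradation read as increased yellow fluorescence (Ex 488/Em 500-530) by laser-scanning cytometry.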

Chain of DNA dC->dU-editing enzyme APOBEC-3G (Homo sapiens) (Q9HC16 whole entry, looked up): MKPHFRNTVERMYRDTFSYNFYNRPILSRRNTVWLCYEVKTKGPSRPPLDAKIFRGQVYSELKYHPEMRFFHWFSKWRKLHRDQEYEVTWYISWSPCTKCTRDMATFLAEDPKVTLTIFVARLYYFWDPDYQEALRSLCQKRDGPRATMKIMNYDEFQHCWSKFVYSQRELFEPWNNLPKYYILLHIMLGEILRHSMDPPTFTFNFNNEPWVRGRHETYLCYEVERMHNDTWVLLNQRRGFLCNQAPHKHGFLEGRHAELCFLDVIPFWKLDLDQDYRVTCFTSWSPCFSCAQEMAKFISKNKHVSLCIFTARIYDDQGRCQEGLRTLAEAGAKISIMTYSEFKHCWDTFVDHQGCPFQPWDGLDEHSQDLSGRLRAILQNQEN
Chain of Ubiquitin carboxyl-terminal hydrolase 1 (Homo sapiens) (O94782 whole entry, looked up): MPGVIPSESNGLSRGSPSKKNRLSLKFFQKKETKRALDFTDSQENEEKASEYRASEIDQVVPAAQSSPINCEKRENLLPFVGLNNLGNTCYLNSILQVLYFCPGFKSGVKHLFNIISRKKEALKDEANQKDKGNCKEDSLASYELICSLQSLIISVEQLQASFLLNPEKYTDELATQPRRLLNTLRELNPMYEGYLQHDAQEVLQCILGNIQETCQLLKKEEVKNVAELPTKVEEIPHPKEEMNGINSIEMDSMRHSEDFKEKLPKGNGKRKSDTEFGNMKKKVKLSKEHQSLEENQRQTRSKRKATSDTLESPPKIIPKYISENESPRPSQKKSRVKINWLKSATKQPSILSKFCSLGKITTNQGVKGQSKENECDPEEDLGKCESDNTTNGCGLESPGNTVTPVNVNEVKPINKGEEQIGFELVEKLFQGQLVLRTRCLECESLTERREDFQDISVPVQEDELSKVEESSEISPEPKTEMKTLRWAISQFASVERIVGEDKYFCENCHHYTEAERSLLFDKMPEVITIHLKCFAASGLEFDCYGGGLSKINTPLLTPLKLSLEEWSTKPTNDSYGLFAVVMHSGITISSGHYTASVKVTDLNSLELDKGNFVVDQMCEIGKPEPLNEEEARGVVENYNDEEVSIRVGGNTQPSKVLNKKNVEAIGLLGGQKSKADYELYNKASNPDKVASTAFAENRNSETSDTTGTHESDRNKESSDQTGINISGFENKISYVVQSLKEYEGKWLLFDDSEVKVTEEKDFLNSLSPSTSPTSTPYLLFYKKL
Chain of Cytochrome P450 3A4 (Homo sapiens) (P08684 whole entry, looked up): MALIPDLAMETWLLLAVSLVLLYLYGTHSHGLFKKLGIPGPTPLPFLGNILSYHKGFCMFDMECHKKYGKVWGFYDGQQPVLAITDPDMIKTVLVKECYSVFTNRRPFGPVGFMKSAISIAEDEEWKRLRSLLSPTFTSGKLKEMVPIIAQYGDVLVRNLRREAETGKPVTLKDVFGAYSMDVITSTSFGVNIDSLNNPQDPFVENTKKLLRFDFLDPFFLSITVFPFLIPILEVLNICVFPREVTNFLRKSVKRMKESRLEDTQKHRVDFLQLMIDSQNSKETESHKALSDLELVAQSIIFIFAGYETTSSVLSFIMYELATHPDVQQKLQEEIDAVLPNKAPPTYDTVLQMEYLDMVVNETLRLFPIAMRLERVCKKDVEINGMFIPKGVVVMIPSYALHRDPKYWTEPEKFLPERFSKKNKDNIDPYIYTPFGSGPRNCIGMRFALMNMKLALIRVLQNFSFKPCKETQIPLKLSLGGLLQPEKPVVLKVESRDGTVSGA
Chain of Pyruvate kinase PKM (Homo sapiens) (P14618 whole entry, looked up): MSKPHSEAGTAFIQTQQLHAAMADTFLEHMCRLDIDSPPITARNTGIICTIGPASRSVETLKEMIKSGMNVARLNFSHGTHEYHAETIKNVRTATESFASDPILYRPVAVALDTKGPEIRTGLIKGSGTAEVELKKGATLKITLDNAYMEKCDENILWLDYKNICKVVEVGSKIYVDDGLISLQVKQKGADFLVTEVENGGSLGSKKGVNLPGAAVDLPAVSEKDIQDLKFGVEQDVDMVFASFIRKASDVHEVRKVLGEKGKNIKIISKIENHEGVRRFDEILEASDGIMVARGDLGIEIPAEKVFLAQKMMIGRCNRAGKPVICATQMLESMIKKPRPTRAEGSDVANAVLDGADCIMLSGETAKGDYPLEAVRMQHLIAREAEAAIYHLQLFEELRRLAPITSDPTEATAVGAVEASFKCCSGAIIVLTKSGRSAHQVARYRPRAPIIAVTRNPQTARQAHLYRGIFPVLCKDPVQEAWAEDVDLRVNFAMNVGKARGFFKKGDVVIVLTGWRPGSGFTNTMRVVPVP

In the case of `CN1[C@@H]2CC[C@H]1CC(O[C@@H](c1ccccc1)c1ccc(Cl)cc1)C2` (some centres not stated), the compound was called inactive in [1], in [3], in assay [6], in [9], in [10] and in [11]. Further, the result in [12] and in [13] was inactive. Further, the Potency entry in assay [2], in [7], in assay [14] and in [15] was “inactive” each time. For the same compound, the Potency in assay [4] is greater than 46 µM; in assay [5], greater than 46 µM; in assay [8], 1.26 µM (active) and 1.58 µM (active).

For `c1cncc(C2=NCCC2)c1`, the compound was classed as inactive in [1], in assay [3] and in assay [16]. In addition, the Potency in [4] and in assay [5] was greater than 20.6 µM in each case. The Potency result in [17], in assay [18], in [14] and in assay [15] was “inactive” each time.

For `CN1CCN(C(=O)O[C@@H]2c3nccnc3C(=O)N2c2ccc(Cl)cn2)CC1`, the compound was classed as inactive in [1], in assay [3] and in assay [16]. For the same compound, the Potency entry in assay [2], in [17], in assay [8], in assay [19], in [14] and in assay [15] was “inactive” in each case.

As to `NCCCP(=O)(O)CC1CCCCC1`, the Potency in assay [4] and in assay [5] was greater than 46 µM throughout. The call in [16] was inactive. The Potency entry in assay [17], in [18], in [19], in assay [14] and in assay [15] was “inactive” in each case.

With `C=C1[C@@H](O)C2C=CC[C@H](C)C(=O)[C@@](C)(O)C=C[C@@H](OC(C)=O)[C@@]23C(=O)N[C@H](Cc2ccccc2)[C@@H]3[C@@H]1C` (some centres not stated), the Potency result in assay [2], in assay [17], in assay [7], in [18], in [19] and in [14] was “inactive” in each case. Further, the Potency entry in [15] was “inactive”. The Potency in assay [4] and in [5] was greater than 46 µM in each case. Also, in [16], the result was inactive.

As for `CCC[C@@H]1CC2=CC(=O)CC[C@]2(C)[C@@H]2CC[C@@]3(C)[C@H](CC[C@]3(O)CCC(=O)O)[C@H]12`, the Potency result in assay [2], in [17], in assay [18], in [19], in assay [14] and in assay [15] was “inactive” in each case. The Potency in [4] and in [5] was greater than 46 µM throughout.

As for `CCCCCCCCCOc1ccc2[nH]cc(CCN)c2c1`, the Potency is 0.0398 µM (active) in assay [2], greater than 46 µM in assay [4] and greater than 46 µM in assay [5]. Moreover, the Potency result in assay [17], in assay [7], in assay [19], in assay [14] and in [15] was “inactive” throughout.

As to `c1ccc(CCCCN2CCC(c3ccccc3)CC2)cc1`, the Potency is 15.8 µM (active) in [2]; greater than 46 µM in assay [4]; greater than 46 µM in assay [5]; 31.6 µM (active) in assay [7]; 39.8 nM (active) in [8]. Moreover, in [16], the call was inactive. Further, the Potency entry in [14] and in [15] was “inactive” throughout.

Turning to `COC1=CC(=O)OC(/C=C/c2ccccc2)C1` (configuration not stated), the compound was called inactive in [1] and in assay [3]. For the same compound, the Potency in assay [4] was greater than 20.6 µM. In addition, the Potency entry in [14] and in assay [15] was “inactive” throughout.

As for `O=NN1CCCC1c1cccnc1` (configuration not stated), the Potency result in assay [14] and in [15] was “inactive” throughout.
